# Test system: T1, p38-gamma
# T1 construct: gene MAPK12
# Conditions: concentration: 1 μM, replicates: in singlicate; n = 1
# 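Note: KINOMEscan kinase panel screen.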
row,Structure (SMILES),%Inh [%]
1,Cn1cncc1C(=O)NC1CCN(c2ccnc(Nc3ccc(F)cc3)n2)C1 (stereo not shown) [GSK1379717],0
2,Nc1nccc(-c2c(-c3ccc(F)cc3)ncn2C2CCN(Cc3ccccc3)CC2)n1 [SB-219980],0
3,O=C1NC(=O)C(c2ccc(Cl)cc2)=C1Nc1ccc(O)cc1 [SB-340867],0
4,O=C(Nc1n[nH]c2nc(-c3ccco3)c(Br)cc12)C1CCN(Cc2ccccc2)C1.O=C(O)[C@H](O)[C@@H](O)C(=O)O (stereo not shown) [SB-742034],20
5,COc1ccc(Nc2nccc(N3CCC(NC(=O)C(C)c4ccc(Cl)cc4)C3)n2)cc1 (stereo not shown) [GSK1379735],22
6,Fc1ccc(-c2nc3n(c2-c2ccncc2)CCS3)cc1 [GI98581],0
7,CNc1cc(-c2ccc3c(N)n[nH]c3c2)nc(N)n1 [GSK2224810],0
8,CC(=O)c1c(C)c2cnc(Nc3ccn(C)n3)nc2n(C2CCCC2)c1=O,0
9,COc1ccc(Nc2nccc(NCCNC(=O)Nc3cc(C)ccc3C)n2)cc1 [GSK1379899],0
10,Cc1ccc(NC(=O)Nc2ccc(Cl)c(C(F)(F)F)c2)cc1-c1ccc(C(=O)Nc2ccncc2)cc1 [GSK1398470],27
11,COc1ccc2cc(-c3nc(-c4ccccc4C(C)C)[nH]c3-c3ccncc3)ccc2c1 [SB-660566],0
12,COc1ccc(CSc2nnc(-c3ccc4c(c3)CCO4)o2)cc1,0
13,CC(C)c1cc(-c2ccc3c(N)n[nH]c3c2)nc(N)n1 [GSK2250882],43

# Reference: publication PMC5540273 (PLoS ONE, 2017)
